Test results from PubChem BioAssay AID1272365 (Small Molecule Screening Facility, UW Madison, 2018).
“And” between values parts separate entries of the source, which are not always exact repeats. Equal values may be shown once. Among all 430,000 compounds or so, about 2,600 (0.6%) were called active. The sample holds actives, similar compounds and a random draw of the others, so the mix is not that of the screen. Values without a mark were called inactive. No stated cut-off is given here; in the data, active means inhibition mostly above about 37% (no sharp cut-off); inactive means mostly below about 20%.

Test system: PriA–SSB C-terminal tail interaction (Klebsiella pneumoniae)
Assay: blocks PriA binding to SSB C-terminal tail, primary screen, biochemical, AlphaScreen (AID 1272365);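 on inhibition: plate controls were negative control peptide for no effect and reference peptide for full effect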
Details: AlphaScreen SSBct-PriA binding, biotinylated peptide; at 33 µM, stronger effect = higher value

Q: `COc1ccc(S(=O)(=O)N2CCOCC2)cc1NC(=O)CSc1ncnc2ccccc12` was tested. Which inhibition did it give?
A: The inhibition was -9.78%.

Q: For `COc1ccc(CCC(=O)NCCCn2nc(-c3ccccc3)ccc2=O)cc1`, which inhibition is on record?
A: The inhibition was 2%.

Q: Which inhibition does the source give for `CS(=O)(=O)Nc1c(Cl)c(Cl)c(Cl)c(Cl)c1Cl` here?
A: Its inhibition is 3%.

Q: How did the inhibition turn out when `CN(c1ccccc1)c1ccc([N+](=O)[O-])c2nonc12` was run?
A: Its inhibition is 32.9%.

Q: With `O=C(CSc1ccc(-c2ccc(-n3cccn3)cc2)nn1)Nc1ccc([N+](=O)[O-])cc1` as the molecule, how does the inhibition read?
A: The inhibition was -0.41%.

Q: How did the inhibition turn out when `CCSc1nnc(NC(=O)CSc2nnc(CNC(=O)c3cccs3)o2)s1` was run?
A: Its inhibition is -13%.

Q: How did the inhibition turn out when `COc1ccc(Br)c(C(=O)NCCCc2cnoc2)c1` was run?
A: The inhibition was 4%.

Q: Which inhibition does the source give for `C/C(=N\Nc1ccc(S(N)(=O)=O)cc1[N+](=O)[O-])c1cccs1` here?
A: Its inhibition is “inactive”.

Q: With `O=C(CSc1ccccc1)Nc1nc(-c2ccccn2)cs1` as the molecule, how does the inhibition read?
A: Its inhibition is -20%.

Q: Which inhibition does the source give for `COc1ccccc1-c1nnc2n1N=C(c1ccc(Br)cc1)CS2` here?
A: Its inhibition is -20%.

Q: How did the inhibition turn out when `O=C(Nc1ccc2c(c1)OCO2)c1ccc2nccnc2c1` was run?
A: Its inhibition is -19%.

Q: How did the inhibition turn out when `CC(C)Oc1ccc(C(=O)Nc2cc(=O)n(C)c(=O)n2C)cc1` was run?
A: The inhibition was -9.4%.

Q: Which inhibition does the source give for `CC(=O)N(C)c1ccc(OC[C@@H](O)CN(c2ccc(C)cc2)S(=O)(=O)c2ccc(C)cc2)cc1` here?
A: The inhibition was -17%.

Q: `Cc1ccc(C(=O)NC(=S)NCc2cccnc2)cc1` was tested. Which inhibition did it give?
A: Its inhibition is 46.3% (active).

Q: How did the inhibition turn out when `COc1ccc2c(c1)C(C)=CC(C)(C)N2C(=O)Nc1ccccc1` was run?
A: Its inhibition is 38.4% (active).

Q: `Cc1c(CCOC(=O)CC23CC4CC(CC(C)(C4)C2)C3)sc[n+]1Cc1ccc([N+](=O)[O-])cc1` was tested. Which inhibition did it give?
A: The inhibition was 6.21%.

Q: How did the inhibition turn out when `COC(=O)/C=C1\SC(=NNC(=O)c2ccccc2)NC1=O` was run?
A: Its inhibition is -6.67%.

Q: For `COc1ccc2nc(N(CCN(C)C)C(=O)c3ccc(S(=O)(=O)N4CCCc5ccccc54)cc3)sc2c1`, which inhibition is on record?
A: The inhibition was 41% (active).

Q: Which inhibition does the source give for `O=C(c1ccc(-n2cccc2)cc1)N1CCC[C@H](Cc2nc(-c3ccsc3)no2)C1` here?
A: The inhibition was 31% (active).

Q: With `O=C(C1CCCC1)N1CCc2ccc(NS(=O)(=O)CCc3ccccc3)cc21` as the molecule, how does the inhibition read?
A: The inhibition was 5%.

Q: For `Nc1[nH]nc2nc(-c3ccccn3)ccc12`, which inhibition is on record?
A: The inhibition was 94.2% (active).

Q: How did the inhibition turn out when `O=C(Nc1nncs1)c1ccc(S(=O)(=O)NC2CC2)cc1` was run?
A: The inhibition was 0% and -28%.

Q: With `CC(C)Sc1ccc(C(=O)Nc2nc(-c3ccccn3)cs2)cc1` as the molecule, how does the inhibition read?
A: Its inhibition is 50.6%.

Q: Which inhibition does the source give for `O=C(CSc1nc2c(c(=O)[nH]1)CN(Cc1ccc(F)cc1)CC2)Nc1ccc(F)c(Cl)c1` here?
A: The inhibition was 0%.

Q: `NC(=NOC(=O)C1CCCCC1)c1ccc(Br)cc1` was tested. Which inhibition did it give?
A: Its inhibition is -26.4%.

Q: How did the inhibition turn out when `CC(=NNC(=O)c1c[nH]c2ccccc12)c1ccccn1` was run?
A: The inhibition was 75.7% (active).

Q: How did the inhibition turn out when `Cc1ccc2c(c1)C1CN(C)CCC1N2C(=O)c1ccccc1NS(=O)(=O)c1ccc(F)cc1C` (stereo not given) was run?
A: The inhibition was -3.86%.

Q: Which inhibition does the source give for `N#CC1=C(N)Oc2c(sc3ccccc23)C1c1ccco1` (stereo not given) here?
A: The inhibition was 2.22%.

Q: How did the inhibition turn out when `COc1cc2nc(SCc3cc(=O)n4cc(Cl)ccc4n3)n3nc(C)nc3c2cc1OC` was run?
A: Its inhibition is -5%.

Q: How did the inhibition turn out when `O=C(CN1CC(=O)Oc2ccccc21)OCC(=O)c1ccc(Cl)c(Cl)c1` was run?
A: Its inhibition is 93.6% (active).

Q: `O=C(O)c1cc(Br)cs1` was tested. Which inhibition did it give?
A: Its inhibition is -5%.

Q: With `O=C(NCCc1ccccc1)NCCC(O)c1ccccc1` (stereo not given) as the molecule, how does the inhibition read?
A: The inhibition was -6%.

Q: For `COc1ccc(S(=O)(=O)N2CCOCC2)cc1NC(=O)CSc1cc(C)ccc1C`, which inhibition is on record?
A: The inhibition was 49.7% (active).

Q: Which inhibition does the source give for `O=C(Nc1nc2c(s1)CN(Cc1ccccc1)CC2)c1cc(Cl)sc1Cl` here?
A: The inhibition was 23%.

Q: How did the inhibition turn out when `O=C(Cc1csc(SCc2ccc(Cl)cc2)n1)Nc1ccc2c(c1)OCO2` was run?
A: The inhibition was 1%.

Q: For `Cc1ccc2nc(C(=O)O)cc(Nc3ccc(C)c(C)c3)c2c1`, which inhibition is on record?
A: Its inhibition is -5%.

Q: `COC(=O)C1CCN(C(=O)C(=O)c2c[nH]c3ccccc23)CC1` was tested. Which inhibition did it give?
A: The inhibition was 6%.

Q: How did the inhibition turn out when `COc1cc(Nc2ccc(NS(=O)(=O)c3ccccc3Cl)cc2)nc(C)n1` was run?
A: Its inhibition is 5%.

Q: `CN(C)CCN(C(=O)CCOc1ccccc1)c1nc2cc3c(cc2s1)OCO3` was tested. Which inhibition did it give?
A: Its inhibition is 7%.

Q: `Cc1cc(S(=O)(=O)N2CCOC23CCN(C(=O)c2cc(=O)c4ccccc4o2)CC3)ccc1F` was tested. Which inhibition did it give?
A: The inhibition was -9%.

Q: With `O=C(NCc1cccs1)NCc1cccnc1-c1ccsc1` as the molecule, how does the inhibition read?
A: The inhibition was -6%.

Q: `Cc1ccc(OCc2ccc(-c3nc(C#N)c(N4CCCCCC4)o3)o2)cc1` was tested. Which inhibition did it give?
A: The inhibition was 39.5%.

Q: For `CS(=O)(=O)N1CCC[C@H]1C(=O)Nc1nc(-c2ccccn2)cs1`, which inhibition is on record?
A: The inhibition was 75% (active).

Q: How did the inhibition turn out when `CC(=NNC(=O)c1c(Cl)c(C)nn1C)c1cccc(NC(=O)C2CCCC2)c1` was run?
A: Its inhibition is 2.34%.

Q: Which inhibition does the source give for `Cc1nc2oc(-c3ccccc3)nc2cc1NC(=O)c1cc(=O)c2ccccc2o1` here?
A: Its inhibition is -8%.

Q: For `C=CCn1c(N=Cc2ccc(OC)cc2)nc2ccccc21`, which inhibition is on record?
A: Its inhibition is 10.8%.

Q: `CS(=O)(=O)N1CCCC(C(=O)Nc2nc(-c3nc4ccccc4s3)cs2)C1` (stereo not given) was tested. Which inhibition did it give?
A: The inhibition was -20%.

Q: Which inhibition does the source give for `CSc1ccc(C=NNC(=O)CNc2ccc3ccccc3c2)cc1` here?
A: The inhibition was 47.7% (active).

Q: How did the inhibition turn out when `CCC(C)c1ccccc1N1CC(C(=O)N2CCN(S(=O)(=O)c3ccc(F)cc3)CC2)CC1=O` (stereo not given) was run?
A: Its inhibition is 44% (active).

Q: How did the inhibition turn out when `CCOC(=O)c1sc(=NC(=O)CCCSc2ccc(OC)cc2)n(C)c1C` was run?
A: Its inhibition is 2%.

Q: `O=C(Nc1ccccc1-c1ccc(=O)[nH]n1)c1ccncc1` was tested. Which inhibition did it give?
A: The inhibition was -12%.

Q: With `O=C(Nc1nc(-c2cc([N+](=O)[O-])cs2)cs1)C1CC1` as the molecule, how does the inhibition read?
A: The inhibition was 16%.

Q: `Cc1cc(C)n(-c2nc(O)cc(=O)[nH]2)n1` was tested. Which inhibition did it give?
A: Its inhibition is 5.59%.

Q: For `CC(=O)NC(Cc1ccccc1)C(=O)NC1CCN(c2ncccc2[N+](=O)[O-])CC1` (stereo not given), which inhibition is on record?
A: Its inhibition is -3.58%.

Q: How did the inhibition turn out when `COCCN1CCCc2ccc(NC(=O)c3cccc(OC)c3)cc21` was run?
A: The inhibition was 53%.

Q: How did the inhibition turn out when `O=C(NCCN1CCOC(c2ccccc2)C1)C1CC1` (stereo not given) was run?
A: The inhibition was -7%.

Q: `Cc1ccc(NC(=O)CSc2cccc3cccnc23)c(C)c1` was tested. Which inhibition did it give?
A: The inhibition was 79.3% (active).

Q: How did the inhibition turn out when `Cn1nc(CNS(=O)(=O)/C=C/c2ccccc2)c2c1CCCC2` was run?
A: The inhibition was -3%.

Q: How did the inhibition turn out when `COC(=O)c1sccc1S(=O)(=O)N1C2CCCC1COC2` was run?
A: The inhibition was -5%.

Q: For `Cc1ccc(NC(=O)CCc2csc(NC(=O)c3ccc(=O)[nH]c3)n2)cc1Cl`, which inhibition is on record?
A: Its inhibition is -9%.
